Measured values as given in PubChem BioAssay (Tox21).
Results filed as inconclusive are left out. A call without a number means that no potency is given here. Unmarked numbers belong to inactive results. Active and inactive are the calls of the source. Unless noted, the call rests on the fitted dose curve; in most records, active means well fitted curve in the direction sought with a large enough effect in the repeat runs; inconclusive means weak or mixed curves; inactive means no such curve, though single readings can be large; an effect the other way counts as inactive or inconclusive.

Assays:
[1] = qHTS assay to identify aromatase inhibitors - cell viability counter screen (AID 743084);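 further: cells stimulated with testosterone during compound exposure; nearly all actives have a fitted effect of over 55% in size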
[2] = target: Aryl hydrocarbon receptor (Homo sapiens) (UniProt P35869); assay: qHTS assay to identify small molecule that activate the aryl hydrocarbon receptor (AhR) signaling pathway (AID 743085); further: nearly all actives have a fitted effect of over 15% in size; further: potency means the concentration at half of the fitted maximal effect;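 on activation: HG2L7.5c1 human HepG2 liver cells with stably integrated DRE-driven firefly reporter; series mostly up to about 70 µM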
Summary of the method: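 Reporter assay in engineered HepG2 line HG2L7.5c1, whose plasmid carries twenty dioxin responsive elements upstream of firefly luciferase. Treatment lasted 24 h at 37C; ONE-Glo luminescence gauged induction.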

[3] = qHTS assay to identify small molecule that activate the aryl hydrocarbon receptor (AhR) signaling pathway - cell viability counter screen (AID 743086);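 further: HepG2 liver cells carrying the AhR DRE luciferase reporter; series mostly up to about 70 µM; nearly all actives have a fitted effect of over 45% in size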
Summary of the method: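 HepG2-AhR-luc (HG2L7.5c1) cells, 4000/well, were preincubated 5 h at 37C, exposed to compound in qHTS format for 24 hr at 37C, then given CellTiter-Fluor for 30 min; viability was read as fluorescence in the reporter wells.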

[4] = target: Peroxisome proliferator-activated receptor gamma (Homo sapiens) (UniProt P37231); assay: qHTS assay to identify small molecule agonists of the peroxisome proliferator-activated receptor gamma (PPARg) signaling pathway (AID 743094; active means well fitted activation curve with a large enough effect in the signal ratio in the repeat runs, not every such curve was filed as active; the % refers to the signal ratio)
Summary of the method: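 Quantitative HTS agonist mode: stable HEK293H line with UAS-beta-lactamase reporter under PPARg control, 17 h compound exposure at 37C, fluorescence after 1 h FRET substrate loading at room temperature.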

[5] = target: Peroxisome proliferator-activated receptor gamma (Homo sapiens) (UniProt P37231); assay: qHTS assay to identify small molecule antagonists of the peroxisome proliferator-activated receptor gamma (PPARg) signaling pathway (AID 743191; calls by dose curve; further: nearly all actives have a fitted effect of over 30% in size; further: potency means the concentration at half of the fitted maximal effect)
Summary of the method: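 GeneBLAzer PPARg UAS-bla HEK293H cells carrying a UAS-driven beta-lactamase reporter were plated at 3000 cells/well, preincubated 5 h at 37C, then given compound for 17 h at 37C; LiveBLAzer B/G FRET substrate was read after 1 h at room temperature.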

[6] = qHTS assay to identify small molecule antagonists of the peroxisome proliferator-activated receptor gamma (PPARg) signaling pathway - cell viability counter screen (AID 743194); further: nearly all actives have a fitted effect of over 55% in size
Summary of the method: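 PPARg-UAS-bla HEK293H cells were plated, rested 5 h at 37 C, then treated with compounds plus rosiglitazone (50 nM final) for 17 h at 37 C; viability was then read by CellTiter-Glo luminescence after 30 min at room temperature.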

[7] = qHTS assay for small molecule agonists of the antioxidant response element (ARE) signaling pathway - cell viability counter screen (AID 743203; calls by dose curve; further: nearly all actives have a fitted effect of over 55% in size)
Summary of the method: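 Seeded at 2,000 cells/well, ARE-bla HepG2 cells were incubated 5 hrs before compound addition. After 16 hrs of treatment at 37C with 5% CO2, CellTiter-Glo reagent was added and luminescence read 30 min later.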

[8] = qHTS assay for small molecule activators of the heat shock response signaling pathway - cell viability counter screen (AID 743209); further: nearly all actives have a fitted effect of over 50% in size
Summary of the method: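 First, HSE-bla HeLa cells were seeded at 1500 cells/well and kept overnight at 37 C. Next, compounds were pinned in and incubated 5 h. After the FRET substrate step, CellTiter-Glo was added and luminescence read 30 min later.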

[9] = qHTS assay for small molecule activators of the heat shock response signaling pathway (AID 743210; active means well fitted activation curve with a large enough effect in the signal ratio in the repeat runs, with a control signal flat, not every such curve was filed as active; the % refers to the signal ratio; further: series mostly up to about 63 µM)
Summary of the method: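 HSE-bla HeLa cells (beta-lactamase reporter under heat shock response elements) were exposed to compounds for 5 h at 37 C, then loaded with LiveBLAzer B/G FRET substrate for 2.5 h at room temperature before fluorescence reading.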

[10] = target: Peroxisome proliferator-activated receptor delta (Homo sapiens) (UniProt Q03181); assay: qHTS assay to identify small molecule agonists of the peroxisome proliferator-activated receptor delta (PPARd) signaling pathway (AID 743212; calls by dose curve)
Summary of the method: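 GeneBLAzer PPARd UAS-bla HEK293H cells (beta-lactamase reporter under UAS control), plated and rested 5 h at 37 C, then exposed to compounds in DMSO at 37 C; LiveBLAzer B/G FRET substrate added, 2 h room temperature, fluorescence read.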

[11] = qHTS assay to identify small molecule antagonists of the peroxisome proliferator-activated receptor delta (PPARd) signaling pathway - cell viability counter screen (AID 743213); further: nearly all actives have a fitted effect of over 50% in size
Summary of the method: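 Luminescence from CellTiter-Glo, added after the bla read and incubated 30 min at room temperature, gives viability of HEK293H PPARd-bla cells exposed to compounds for 17 h at 37 C with 300 nM L165041.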

[12] = target: Bile acid receptor (Homo sapiens) (UniProt Q96RI1); assay: qHTS assay to identify small molecule antagonists of the farnesoid-X-receptor (FXR) signaling pathway (AID 743217; active means well fitted inhibition curve with a large enough effect in the signal ratio in the repeat runs, not every such curve was filed as active; the % refers to the signal ratio; further: potency means the concentration at half of the fitted maximal effect)
Summary of the method: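 Antagonist mode against 50 uM (final) chenodeoxycholic acid stimulation in FXR-bla HEK 293T cells, 16 h at 37 °C. Inhibition detected as reduced beta-lactamase activity via LiveBLAzer B/G FRET fluorescence after 2 h at room temperature.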

[13] = qHTS assay to identify small molecule agonists of the farnesoid-X-receptor (FXR) signaling pathway - cell viability counter screen (AID 743218); further: nearly all actives have a fitted effect of over 45% in size
Summary of the method: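 Cytotoxicity counter-screen run in parallel, same wells: FXR-UAS-bla HEK 293T cells dosed 16 h at 37 C, viability read by CellTiter-Glo luminescence after 30 min at room temperature.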

[14] = target: Bile acid receptor (Homo sapiens) (UniProt Q96RI1); assay: qHTS assay to identify small molecule agonists of the farnesoid-X-receptor (FXR) signaling pathway (AID 743220; active means well fitted activation curve with a large enough effect in the signal ratio in the repeat runs, not every such curve was filed as active; the % refers to the signal ratio)
Summary of the method: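 Beta-lactamase reporter under UAS control in GeneBLAzer FXR HEK 293T cells (5000/well) measured with LiveBLAzer FRET substrate after 2 h at room temperature. Compound exposure lasted 16 h at 37C.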

[15] = qHTS assay to identify small molecule antagonists of the farnesoid-X-receptor (FXR) signaling pathway - cell viability counter screen (AID 743221; active means well fitted cell-killing curve with a large enough effect in the repeat runs, not every such curve was filed as active; further: nearly all actives have a fitted effect of over 50% in size)
Summary of the method: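 CellTiter-Glo, 30 min RT, luminescence; same wells as the LiveBLAzer FRET read. Cells: FXR-UAS-bla HEK 293T. Treatment: compound with chenodeoxycholic acid 50 uM final, 16 h at 37 C.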

[16] = target: Vitamin D3 receptor (Homo sapiens) (UniProt P11473); assay: qHTS assay to identify small molecule agonists of the vitamin D receptor (VDR) signaling pathway (AID 743222; calls by dose curve)
Summary of the method: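 Quantitative HTS agonist-mode screen: compounds in DMSO were pin-transferred onto VDR-bla cells and incubated 16 h at 37C, 5% CO2. Reporter activity was detected with LiveBLAzer B/G FRET substrate after 2 h at room temperature.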

[17] = qHTS assay for small molecule agonists of the antioxidant response element (ARE) signaling pathway (AID 743202; active means well fitted activation curve with a large enough effect in the signal ratio in the repeat runs, not every such curve was filed as active; the % refers to the signal ratio)
Summary of the method: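 Read-out: LiveBLAzer B/G FRET substrate fluorescence after 2 h at room temperature, following 16 h compound treatment at 37 C of HepG2 cells carrying an ARE-driven beta-lactamase reporter.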

[18] = qHTS assay to identify small molecule agonists of the peroxisome proliferator-activated receptor delta (PPARd) signaling pathway - cell viability counter screen (AID 743211); further: nearly all actives have a fitted effect of over 55% in size
Summary of the method: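 Multiplexed format: after the 2 h room-temperature LiveBLAzer B/G FRET step, CellTiter-Glo was added to the same wells. Luminescence after 30 min gave cell viability; compound exposure was 17 h at 37C.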

[19] = target: Peroxisome proliferator-activated receptor delta (Homo sapiens) (UniProt Q03181); assay: qHTS assay to identify small molecule antagonists of the peroxisome proliferator-activated receptor delta (PPARd) signaling pathway (AID 743215; active means well fitted inhibition curve with a large enough effect in the signal ratio in the repeat runs, not every such curve was filed as active; the % refers to the signal ratio;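 further: cells stimulated with agonist L165041 at 300 nM final during compound exposure; series mostly up to about 62 µM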)
Summary of the method: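 Inhibition of L165041-driven (300 nM final) PPARd signaling is scored in HEK293H UAS-bla cells. Exposure lasts 17 h at 37 C; beta-lactamase activity is then read by FRET substrate fluorescence after 2 h at room temperature.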

[20] = target: Vitamin D3 receptor (Homo sapiens) (UniProt P11473); assay: qHTS assay to identify small molecule antagonists of the vitamin D receptor (VDR) signaling pathway (AID 743223; active means well fitted inhibition curve with a large enough effect in the signal ratio in the repeat runs, not every such curve was filed as active; the % refers to the signal ratio)
Summary of the method: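 After VDR-bla cells are plated and left 4 h at 37C, DMSO-dissolved compounds and 3 nM (final) calcitriol agonist are added. Incubation continues 16 h at 37C; FRET beta-lactamase substrate then develops 2 h at room temperature.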

Chain of Peroxisome proliferator-activated receptor delta (Homo sapiens) (Q03181 whole entry, looked up): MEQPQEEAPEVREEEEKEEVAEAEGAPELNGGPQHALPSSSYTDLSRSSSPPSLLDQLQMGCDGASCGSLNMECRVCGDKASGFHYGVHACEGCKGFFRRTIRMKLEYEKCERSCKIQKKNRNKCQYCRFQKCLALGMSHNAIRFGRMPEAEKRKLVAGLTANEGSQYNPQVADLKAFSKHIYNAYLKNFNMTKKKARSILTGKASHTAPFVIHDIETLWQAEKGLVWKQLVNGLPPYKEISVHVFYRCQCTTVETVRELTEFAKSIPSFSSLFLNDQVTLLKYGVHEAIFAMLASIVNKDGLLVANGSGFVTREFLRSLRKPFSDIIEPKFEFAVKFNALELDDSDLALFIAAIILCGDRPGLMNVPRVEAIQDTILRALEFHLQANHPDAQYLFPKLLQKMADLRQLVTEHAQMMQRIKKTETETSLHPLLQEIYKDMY
Chain of Aryl hydrocarbon receptor (Homo sapiens) (P35869 whole entry, looked up): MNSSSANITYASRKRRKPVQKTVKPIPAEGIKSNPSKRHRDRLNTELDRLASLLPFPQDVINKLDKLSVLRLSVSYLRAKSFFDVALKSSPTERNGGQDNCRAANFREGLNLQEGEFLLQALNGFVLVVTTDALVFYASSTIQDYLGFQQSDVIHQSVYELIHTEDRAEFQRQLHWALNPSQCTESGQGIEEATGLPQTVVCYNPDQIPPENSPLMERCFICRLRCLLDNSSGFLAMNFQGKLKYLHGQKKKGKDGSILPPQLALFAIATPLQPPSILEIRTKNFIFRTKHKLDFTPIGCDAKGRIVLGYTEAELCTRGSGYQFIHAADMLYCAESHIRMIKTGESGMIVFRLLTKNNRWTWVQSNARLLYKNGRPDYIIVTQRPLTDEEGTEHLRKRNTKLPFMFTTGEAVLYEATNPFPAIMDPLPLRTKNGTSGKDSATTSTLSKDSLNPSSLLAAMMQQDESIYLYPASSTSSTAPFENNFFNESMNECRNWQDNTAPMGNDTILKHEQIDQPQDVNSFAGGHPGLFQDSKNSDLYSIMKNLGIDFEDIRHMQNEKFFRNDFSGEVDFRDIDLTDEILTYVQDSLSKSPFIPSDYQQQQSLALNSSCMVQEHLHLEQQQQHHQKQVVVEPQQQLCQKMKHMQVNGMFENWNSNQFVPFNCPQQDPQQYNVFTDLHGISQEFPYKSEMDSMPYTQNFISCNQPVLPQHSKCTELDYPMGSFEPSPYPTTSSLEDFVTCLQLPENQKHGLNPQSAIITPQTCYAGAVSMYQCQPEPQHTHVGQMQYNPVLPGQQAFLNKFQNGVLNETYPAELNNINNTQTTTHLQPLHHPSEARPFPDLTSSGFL
Chain of Peroxisome proliferator-activated receptor gamma (Homo sapiens) (P37231 whole entry, looked up): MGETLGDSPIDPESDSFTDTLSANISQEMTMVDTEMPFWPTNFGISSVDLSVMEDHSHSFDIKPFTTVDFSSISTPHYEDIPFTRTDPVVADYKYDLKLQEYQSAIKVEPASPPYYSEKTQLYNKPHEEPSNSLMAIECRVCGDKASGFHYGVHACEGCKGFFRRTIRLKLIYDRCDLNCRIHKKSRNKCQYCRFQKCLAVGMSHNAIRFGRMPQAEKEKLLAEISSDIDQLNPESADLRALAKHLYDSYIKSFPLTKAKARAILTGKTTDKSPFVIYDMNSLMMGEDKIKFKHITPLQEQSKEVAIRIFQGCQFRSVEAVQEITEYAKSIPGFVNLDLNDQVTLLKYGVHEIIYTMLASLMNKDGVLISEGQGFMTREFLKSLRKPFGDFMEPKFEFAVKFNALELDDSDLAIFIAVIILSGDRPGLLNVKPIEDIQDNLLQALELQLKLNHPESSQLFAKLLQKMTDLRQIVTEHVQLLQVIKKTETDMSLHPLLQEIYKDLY
Chain of Bile acid receptor (Homo sapiens) (Q96RI1 whole entry, looked up): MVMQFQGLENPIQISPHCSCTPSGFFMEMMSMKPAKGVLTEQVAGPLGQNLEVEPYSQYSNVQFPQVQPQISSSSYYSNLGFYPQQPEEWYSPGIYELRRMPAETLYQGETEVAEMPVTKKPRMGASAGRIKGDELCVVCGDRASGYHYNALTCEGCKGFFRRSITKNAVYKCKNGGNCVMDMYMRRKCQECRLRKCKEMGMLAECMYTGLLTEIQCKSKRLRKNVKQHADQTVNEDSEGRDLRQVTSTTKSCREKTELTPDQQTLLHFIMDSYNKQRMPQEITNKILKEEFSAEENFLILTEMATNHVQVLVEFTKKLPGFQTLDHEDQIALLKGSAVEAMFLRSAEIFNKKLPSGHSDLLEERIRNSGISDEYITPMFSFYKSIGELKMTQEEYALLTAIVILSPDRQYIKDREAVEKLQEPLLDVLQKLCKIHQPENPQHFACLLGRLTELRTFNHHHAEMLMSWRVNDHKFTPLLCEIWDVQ
Chain of Vitamin D3 receptor (Homo sapiens) (P11473 whole entry, looked up): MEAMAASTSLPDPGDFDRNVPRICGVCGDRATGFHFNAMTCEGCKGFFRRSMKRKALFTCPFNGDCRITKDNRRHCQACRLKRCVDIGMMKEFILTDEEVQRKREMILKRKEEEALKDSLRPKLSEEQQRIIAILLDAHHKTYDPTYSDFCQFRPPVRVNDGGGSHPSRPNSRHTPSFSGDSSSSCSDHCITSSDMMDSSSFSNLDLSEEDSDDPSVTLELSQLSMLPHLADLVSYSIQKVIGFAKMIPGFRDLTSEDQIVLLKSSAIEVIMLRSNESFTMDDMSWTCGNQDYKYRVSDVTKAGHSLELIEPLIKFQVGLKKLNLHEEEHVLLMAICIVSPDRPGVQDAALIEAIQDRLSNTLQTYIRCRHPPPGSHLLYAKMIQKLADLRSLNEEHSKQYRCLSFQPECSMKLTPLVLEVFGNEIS

SMILES | Potency [1] | Potency [2] | Potency [3] | Potency [4] | Potency [5] | Potency [6] | Potency [7] | Potency [8] | Potency [9] | Potency [10] | Potency [11] | Potency [12] | Potency [13] | Potency [14] | Potency [15] | Potency [16] | Potency [17] | Potency [18] | Potency [19] | outcome [20]
CCCCOC(=O)CCCCCCCC(=O)OCCCC | inactive | inactive | inactive | inactive | inactive | inactive | inactive | inactive | inactive | inactive | inactive | inactive | inactive | inactive | inactive | inactive |  |  |  | 
COS(=O)(=O)C(F)(F)F | inactive | inactive | inactive | inactive |  | inactive | inactive | inactive |  | inactive |  | inactive | inactive | inactive | inactive |  | inactive |  |  | 
C[N+](C)(C)CCOC(=O)CCC(=O)OCC[N+](C)(C)C | inactive | inactive | inactive | inactive | inactive |  | inactive | inactive | inactive |  |  |  | inactive |  | inactive |  | inactive |  |  | 
CN1CCN(C(c2ccccc2)c2ccccc2)CC1 | inactive | inactive | inactive | inactive |  | inactive | inactive | inactive | inactive | inactive | inactive |  | inactive |  | inactive | inactive | inactive | inactive | inactive | inactive
CCC(Cl)CCC(Cl)C(Cl)CC(Cl)C(Cl)C(Cl)CCl (configuration not stated) | inactive | inactive | inactive | inactive | inactive | inactive | inactive | inactive |  | inactive |  | inactive | inactive | inactive |  |  |  |  |  | 
O=C1c2ccccc2S(=O)(=O)N1CCCCN1CCN(c2ncccn2)CC1 | inactive | inactive | inactive | inactive | inactive |  | inactive | inactive | inactive |  | inactive |  | inactive |  | inactive |  |  | inactive |  | 
O=[N+]([O-])c1cccc(S(=O)(=O)O)c1 | inactive | inactive | inactive | inactive | inactive |  | inactive | inactive | inactive | inactive | inactive |  |  |  | inactive | inactive |  |  | inactive | inactive
O=C(O)c1ccc(S(=O)(=O)O)cc1C(=O)O | inactive | inactive | inactive | inactive | inactive |  | inactive | inactive |  | inactive | inactive |  | inactive |  |  | inactive | inactive | inactive | inactive | 
O=[N+]([O-])c1ccc2[nH]ncc2c1 | inactive | inactive | inactive | inactive | inactive |  | inactive | inactive | inactive | inactive | inactive |  | inactive |  | inactive | inactive | inactive | inactive | inactive | inactive
COC(C)(C)CCO | inactive | inactive | inactive | inactive |  | inactive | inactive | inactive | inactive | inactive | inactive |  | inactive |  | inactive | inactive | inactive | inactive | inactive | inactive
CCOCC(O)COc1ccc(NC(=O)CC[S+](C)C)cc1 (configuration not stated) | inactive | 5.31 µM (active) | inactive | inactive | inactive | inactive | inactive | inactive |  | inactive |  | inactive | inactive |  | inactive | inactive |  |  | inactive | 
CC[N+](C)(CC)CCOC(=O)C(O)(c1ccccc1)C1CCCCC1 (configuration not stated) | inactive | inactive | inactive | inactive |  | inactive | inactive | inactive | inactive |  | inactive |  | inactive |  | inactive | inactive | inactive | inactive |  | inactive
COc1ccc(-c2nc3ccc(C4=NNC(=O)CC4C)cc3[nH]2)cc1 (configuration not stated) | inactive | 11.9 µM (active) | inactive | inactive |  | inactive | inactive | inactive | inactive | inactive |  | 29.8 µM (active) |  | inactive | inactive | inactive | inactive |  |  | inactive
O=CC1CC=CCC1 (configuration not stated) | inactive | inactive | inactive | inactive |  | inactive | inactive | inactive | inactive | inactive | inactive |  | inactive | inactive | inactive | inactive | inactive |  | inactive | inactive
CCOC(=O)NCCOc1ccc(Oc2ccccc2)cc1 | inactive | inactive | inactive | inactive | 38.9 µM (active) |  | inactive | inactive | inactive | inactive |  | inactive |  | inactive | inactive | inactive |  | inactive |  | inactive
C=CCOc1ccccc1OCC(O)CNC(C)C (configuration not stated) | inactive | inactive | inactive | inactive |  | inactive | inactive | inactive | inactive | inactive | inactive | inactive | inactive | inactive | inactive | inactive | inactive | inactive | inactive | inactive
CC(C)(C)Cl | inactive | inactive | inactive | inactive | inactive |  | inactive | inactive | inactive |  | inactive | inactive | inactive | inactive |  | inactive | inactive |  |  | 
